Screens from PubChem BioAssay.
An excerpt weighted towards active compounds, which were near 1.2% of everything screened.
KCNH2 WT inh = blocks the wildtype human KCNH2 potassium channel | activity change, % at 1.84 µM | U2OS, BacMam KCNH2, thallium flux FluxOr; hits give low values | 0.37% of 340,000 active | Q12809;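 active = maximum activity change below -70%; inconclusive = maximum activity change between -70% and -50%; inactive = maximum activity change above -50%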; note: % is set by controls: 0 for no effect and ±100 for the full control effect
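U2OS cells were transduced with wild-type KCNH2 virus (2.03 x 10^8 / mL) for 4 h at room temperature, then cultured overnight at 37 C. Thallium flux was read with FluxOr dye. Rate constants were normalized to DMSO controls.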
S-ASM inh = human S-ASM enzyme inhibition. P17405. 0.006% of 340,000 active. Potency, µM (highest dose often 57.5 µM), without a hit: top-dose activity change, negative = inhibition, actives largely listed as inhibitors. placental ASM, HMU-PC fluorogenic substrate, 60 min; note: potency is the fitted concentration of half-maximal effect
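HMU-PC0 cleavage (9 uM final) by human placental ASM, 60 min at 37 °C following 10 min compound exposure at RT; stopped at pH 10, fluorescence Ex 386/Em 447 nm.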
Apoferritin bind = candidate novel general anesthetic via apoferritin binding. P02791. apoferritin/1-aminoanthracene competitive binding, fluorescence. Potency, µM (highest dose often 77.5 µM), inactives show at the highest dose activity change, negative = displacement, hits mostly inhibitors. 0.074% of 350,000 active. AID 485281; note: potency is the fitted concentration of half-maximal effect; % is set by controls: 0 for no effect and ±100 for the full control effect; nearly all actives have a fitted effect of over 20% in size
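Probe: 1-aminoanthracene (50% saturated, PBS). Protein: horse-spleen apoferritin, 10 uM. Incubation: 10 min, room temperature. Detection: 380 nm excitation, 535 nm emission. Analysis: normalized response, four-parameter Hill.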
mIDH1 inhibitor = human IDH1 R132H inhibition; IDH1-R132H enzyme, NADPH consumption, diaphorase/resazurin fluorescence; Potency, µM (titrated, usually from 76.6 µM), inactives show at the highest dose activity change, negative = inhibition, actives largely listed as inhibitors; 0.093% of 390,000 active; AID 602179; note: potency is the fitted concentration of half-maximal effect; % is set by controls: 0 for no effect and ±100 for the full control effect; nearly all actives have a fitted effect of over 65% in size
Target sequence (O75874 whole entry R132H, stated change not applied): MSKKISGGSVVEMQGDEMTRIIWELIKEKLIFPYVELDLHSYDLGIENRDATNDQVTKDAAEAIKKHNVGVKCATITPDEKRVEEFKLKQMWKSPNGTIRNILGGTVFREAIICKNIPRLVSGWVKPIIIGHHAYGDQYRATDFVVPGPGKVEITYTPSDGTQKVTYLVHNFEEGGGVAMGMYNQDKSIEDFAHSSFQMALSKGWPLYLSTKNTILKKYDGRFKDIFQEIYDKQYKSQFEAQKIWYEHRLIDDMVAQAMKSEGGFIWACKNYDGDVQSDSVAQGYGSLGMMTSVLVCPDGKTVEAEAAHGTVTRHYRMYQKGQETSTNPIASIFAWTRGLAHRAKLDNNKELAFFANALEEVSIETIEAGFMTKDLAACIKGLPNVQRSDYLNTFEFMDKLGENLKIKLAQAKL
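IDH1-R132H (0.5 ug/mL dispensed) in pH 7.5 Tris buffer was preincubated 30 min with compound, then given a substrate mix of 0.016 mM NADPH and 2 mM alpha-KG for 80 min at room temperature; remaining NADPH was read by diaphorase/resazurin fluorescence.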
KCNH2 3.1 block = KCNH2 3.1 (human) potassium channel inhibition; AID 720553; 0.95% of 340,000 active; U2OS KCNH2 3.1, thallium flux FluxOr; hits give low values; activity change, % (tested at about 1.8 µM);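 active = maximum activity change below -70%; inconclusive = maximum activity change from -70% to -50%; inactive = maximum activity change above -50%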;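 note: thallium influx rate constant from kinetic fluorescence after stimulation buffer; % is set by controls: 0 for no effect and ±100 for the full control effect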
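U2OS cells transduced with KCNH2 3.1 mutant virus (1.77 x 10^8 /mL, 4 h), plated overnight at 37 C, loaded 45 min with FluxOr dye plus Red40 quencher. Thallium flux rate constant from kinetic reads after stimulation buffer, normalised to controls.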
* hit, by the source's call; i = inactive; ? = inconclusive; nt = no result given; [ ] = remark or other dose. Unless noted, calls come from the whole dose curve; as a rule, active = well fitted inhibition curve with a large enough effect; inconclusive = small, poorly fitted or top-dose-only effect; inactive = no such curve, though single readings can be large or run the other way.

SMILES | KCNH2 WT inh | S-ASM inh | Apoferritin bind | mIDH1 inhibitor | KCNH2 3.1 block
CC(C)Cn1c(=O)c2sccc2n2c(CCCC(=O)NCC(C)c3ccccc3)nnc12 (centres undefined) | nt | nt | 4% | -7% | nt
CCCCCCSc1cc(-c2nc3cnccn3c2NCCCC)ccc1OC | nt | i | nt | 12% | nt
CCN(CC)C(=O)CSc1nc(-c2ccccc2F)nc2c1Cc1c(CO)cnc(C)c1O2 | nt | nt | ? | 3% | nt
O=S(=O)(c1cccc(Br)c1)N1CCN(c2ccnc3cc(Cl)ccc23)CC1 | 34 | -7% | -17% | 3% | nt
CCNC(=O)Cc1c(OC)ccc2cc(Br)ccc12 | -4 | 0% | -2% | -3% | 11
Nc1ccc(C23CC4CC(CC(O)(C4)C2)C3)cc1 | -2 | 1% | 14µM* | 1% | -7
Cc1cccc([C@@H]2[C@@H]3C(=O)N(Cc4ccccc4)C(=O)[C@@H]3[C@]3(C)C(=O)N(c4cccc(Cl)c4)C(=O)N23)c1 | -2 | -3% | -3% | 7% | -74*
COc1cc2[nH]c(=O)n(Cc3ccc(C(=O)N4CCN(c5cc(Cl)ccc5C)CC4)cc3)c(=O)c2cc1OC | nt | nt | -3% | -16% | nt
O=C(CN1C(=O)c2ccccc2C1=O)NC1CCS(=O)(=O)C1 (centres undefined) | 3 | nt | nt | -13% | -85*
C#CCCCO/N=C1/C[C@@H](O)[C@@H](O)[C@@H]2[C@@H]3C(=O)N(CC)C(=O)[C@H]3CC[C@H]12 | nt | nt | 0%[15.3 µM] | nt | nt
O=C(CN1CCN(Cc2ccccc2)CC1)N/N=C/c1ccccc1F | -9 | -1% | 4% | 2% | -1
CC(C)Oc1ccc(S(=O)(=O)N2CCOCC2)cc1NC(=O)CCCSc1ccccc1 | -1 | -8% | nt | 7% | -72*
CCCCN(C)CCCNC(=O)C1CCC(CNS(=O)(=O)c2c(C)cc(C)cc2C)CC1 (centres undefined) | -26 | -2% | -7% | 2% | -77*
CC(=O)Nc1ccc(S(=O)(=O)NC(C(=O)O)C(C)C)cc1 (centres undefined) | -5 | 3% | nt | 1% | -72*
COc1ccc(/C=C(\NC(=O)c2ccc([N+](=O)[O-])cc2)C(=O)NCCCn2ccnc2)cc1 | -111* | -1% | -1% | -4% | -35
COc1ccccc1N1CCN(CCCC(=O)c2ccc(F)cc2)CC1 | 45 | -7% | -12% | -3% | -70*
CC1CCCN(S(=O)(=O)c2cccc(-c3cn4cccnc4n3)c2)C1 (centres undefined) | 7 | 139% | -4% | -1% | -110*
COc1ccc(CNCC(O)(c2ccccc2)c2ccc(F)cc2)cc1 (centres undefined) | 11 | -5% | -12% | 5% | -75*
O=C(O)[C@H]1O[C@@H](Oc2ccc3ccc(=O)oc3c2)[C@H](O)[C@@H](O)[C@@H]1O | nt | nt | 0% | nt | nt
CCOc1ccc(CN2CCC(n3nccc3NC(=O)c3ccccc3OC)CC2)cc1 | -154* | 0% | -8% | 5% | -12
O=C(Nc1cccc(S(=O)(=O)N2CCOCC2)c1)C1CCCC1 | 39 | -3% | nt | -8% | 13
COc1ccc(CNCc2c(C(=O)O)c(C)n(Cc3ccccc3C)c2C)cc1OC | nt | nt | -8% | 25% | nt
NC(Cc1ccccc1)C(O)c1ccco1 (centres undefined) | nt | nt | -18% | nt | nt
Nc1nnc(-c2cccc([N+](=O)[O-])c2)o1 | -92* | 3% | 3% | 4% | 5
Cc1ccc(C(=O)NC(=S)N2CCN(c3ccc([N+](=O)[O-])cc3)CC2)cc1 | -30 | -7% | -3% | 5% | -47
SMILES | KCNH2 WT inh | S-ASM inh | Apoferritin bind | mIDH1 inhibitor | KCNH2 3.1 block
CCOC(=O)C1=C(CS(=O)(=O)c2c(C)cc(C)cc2C)NC(=O)NC1c1cccc(OC)c1 (centres undefined) | nt | nt | -17% | 0% | nt
O=C(Nc1ccnn1C1CCN(C/C=C/c2ccccc2)CC1)c1ccccc1Cl | -107* | 2% | -14% | 6% | -107*
CN(C)CCCOc1c2ccccc2n(Cc2ccccc2)[n+]1[O-] | nt | nt | 5% | nt | nt
CSc1ccc(CN2CCC(CO)(CCOc3ccccc3)CC2)cc1 | -110* | 4% | -10% | 11% | -100*
CCn1c(-c2cc(-c3cccc(OC)c3)nc3ccccc23)n[nH]c1=S | 2 | -6% | -17% | 2% | -78*
Cc1ccc(S(=O)(=O)N[C@H]2COC(=O)C/C=C\[C@H](C)[C@@H](NS(=O)(=O)c3ccc(C)cc3)COC(=O)C/C=C\[C@@H]2C)cc1 | nt | nt | -3%[15.3 µM] | nt | nt
O=C(NCc1ccccc1F)C1CCN(c2nn3cc(-c4ccc(F)cc4)nc3s2)CC1 | nt | nt | 3% | 0% | nt
